# Test results taken from PubChem BioAssay AID504834 (National Center for Advancing Translational Sciences (NCATS), 2011).
# Out of some 320,000 compounds screened, about 22,000 (6.9%) were called active. Roughly 27% stayed inconclusive and do not appear here. This excerpt belongs to a sample that is enriched for actives. Values without a mark were called inactive. The call rests on the fitted dose curve; in most records, active means well fitted inhibition curve with a large enough effect; inconclusive means small, poorly fitted or top-dose-only effect, or another doubt; inactive means no such curve, though single readings can be large or run the other way.
# Assay: Primary qHTS for delayed death inhibitors of the malarial parasite plastid, 96 hour incubation
# Conditions: P. falciparum luciferase reporter growth; series mostly up to 28.7 µM; activity change, negative = inhibition: at the top concentration
# How it was run: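 Compounds incubated with erythrocytes infected by luciferase-expressing P. falciparum (2% hematocrit, 0.05% parasitemia final) for 96 hours, 37 C in 5% CO2. Growth inhibition scored as decreased luciferase luminescence.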
# On the % scale 0 is the no-effect control and ±100 the full control effect; potency means the concentration at half of the fitted maximal effect.
SMILES,"activity change, negative = inhibition",Potency
CCN(CC)Cc1c(C(=O)N/N=C/c2cccc(OCc3ccc(F)cc3)c2)nnn1-c1nonc1N,7.42%,–
COc1ccccc1N1CCN(C(=O)c2c(-c3c(Cl)cccc3Cl)noc2C)CC1,7.48%,–
CC(=O)Nc1nc2ccccc2n1Cc1ccc(C)cc1,67.4%,–
Cc1ccc(CN2CC(C(=O)N3CCN(S(=O)(=O)c4ccccc4)CC3)CC2=O)cc1 (stereo unspecified),-5.27%,–
CC(=O)c1cc2c(cc1NC(=O)Cn1nc(-c3ccc(F)cc3)ccc1=O)OCO2,23.7%,–
CCn1cc(C(=O)N[C@@H](C)C(=O)NCCO)c(=O)c2cc3c(cc21)OCO3,39.3%,–
COc1cccc(N(CC(=O)NC2CCCC2)C(=O)CCCC(=O)Nc2ccccn2)c1,-25.1%,–
Cc1ccnc(NS(=O)(=O)c2ccc(NC(=O)c3oc4ccc(F)cc4c3C)cc2)n1,2.11%,–
COc1cc(Cl)c(S(=O)(=O)n2cnc(C)c2)cc1Cl,13.2%,–
CN1CCN(Cc2nc3c(c(=O)n(C)c(=O)n3C)n2Cc2cccc3ccccc23)CC1,2.21% [at 5.75 µM],–
Cc1ccc(CNS(=O)(=O)CCNC(=O)c2ccccc2)cc1,17.1%,–
Cn1c(=NC(=O)CSCC(=O)N2CCOCC2)sc2ccccc21,8.65%,–
O=[N+]([O-])c1cc(S(=O)(=O)NCCc2ccccn2)ccc1Cl,-26.6%,–
CC1CCN(C(=O)/C(=C\c2ccccc2F)NC(=O)c2ccccc2)CC1,27.9%,–
CCCc1cc(=O)[nH]c(SCC(=O)Nc2sc3c(c2C#N)CCCC3)n1,16.2%,–
CCN(CC)S(=O)(=O)c1ccc(OC)c(NC(=O)CCc2c(C)noc2C)c1,-28%,–
O=C(c1cc2nc(-c3ccccc3)cc(-c3ccccc3)n2n1)N1CCC2(CC1)OCCO2,-23.6%,–
Cc1nonc1C(=O)N/N=C/c1ccc(O)cc1,–,0.262 µM (active)
CC1(C)CC(=O)CC2(C1)NCC(c1ccccc1Cl)c1c2[nH]c2ccccc12 (stereo unspecified),–,9.28 µM (active)
O=C(COc1ccc2ccc(=O)oc2c1)NCC(O)c1ccccc1 (stereo unspecified),-26.5%,–
CNc1nc(SC)nc(N(C#N)CC(=O)OC)n1,–,8.28 µM (active)
Cc1nnc(SC(C)C(=O)Nc2ccc(S(=O)(=O)NC3CCCCC3)cc2)s1 (stereo unspecified),-8.76%,–

SMILES,"activity change, negative = inhibition",Potency
Cc1nn(-c2ccccc2)c(C)c1NC(=O)CCl,–,3.7 µM (active)
CC(=O)Nc1cccc(C(=O)OCC(=O)Nc2nnc(-c3ccccc3)o2)c1,-0.187%,–
CC1CCN(C(=O)c2ccc3c(c2)NC(=O)CN3)CC1,29.3%,–
COc1ccc(C(=O)Nc2c(Cl)cc(Cl)cc2C(=O)N2CCC(C)CC2)cc1,–,13.1 µM (active)
O=C(Nc1ccccc1Cl)NC1(C(=O)N2CCOCC2)CCCCC1,-0.281%,–
O=C(Cc1ccccc1)Nc1cccc(NC(=O)c2ccccc2)c1,127%,–
O=C(NCc1ccco1)/C(=C\c1cccc([N+](=O)[O-])c1)NC(=O)c1ccco1,23.6%,–
CCOc1ccccc1CN1CCN(C2CCC2)CC1CCO (stereo unspecified),-8.22%,–
O=C(c1cccs1)N1CCN(C(=O)N2CCOCC2)CC1,-9.34%,–
CCOC(=O)C1CCN(Cc2nnc(-c3cccc(Br)c3)o2)CC1,-17.5%,–
CCCn1nc(Oc2nc(NC(C)C)nc(N(C)C)n2)ccc1=O,33.8%,–
CC(C)(C)OC(=O)N/N=C/c1cn(-c2ccccc2)nc1-c1cccnc1,–,2.33 µM (active)
COc1cc(OC)nc(S(C)(=O)=O)n1,–,11.7 µM (active)
CCCc1c(C(=O)Nc2ccc(F)cc2)cnn1-c1ccccc1,-24.3%,–
O=C(NC1CCCCC1)N1CCc2[nH]c3ccccc3c2C1,–,8.28 µM (active)
Cc1cccn2c(=O)nc(SCC(=O)NCc3ccccc3Cl)nc12,-16.4%,–
COc1cccc(CNC(=O)COC(=O)CN2C(=O)NC3(CCCCC3C)C2=O)c1 (stereo unspecified),5.85%,–
CC(C)CCN1CCN(Cc2ccc(C(F)(F)F)cc2)CC1CCO (stereo unspecified),-3.68%,–
CCCOc1cccc(C(=O)Nc2nnn(CCC)n2)c1,–,4.65 µM (active)
COc1ccc(CCOC(=O)CNC(=O)c2ccc(Cl)cc2Cl)cc1,-13.4%,–
Cc1ccc(S(=O)(=O)N(C)c2ccc(OCC(=O)OCC(=O)N(CC#N)c3ccccc3)cc2)cc1,1.77%,–
CCN(CC)CCn1c2c(c(SCC(=O)Nc3ccc(C(C)C)cc3)nc1=O)CCC2,–,4.15 µM (active)

SMILES,"activity change, negative = inhibition",Potency
CCOC(=O)c1cc2ccccc2n1CC(=O)c1ccccc1,-6.84%,–
Cc1cccc(NC(=O)c2sc3nc4c(c(-c5ccco5)c3c2N)CCC4)c1,–,1.85 µM (active)
CCOC(=O)c1c(NC(=O)c2cccs2)sc(C)c1C,50.7%,–
COc1ccc(Nc2nc(-c3ccccc3)cs2)cc1,8.91%,–
Cc1ccccc1OCC(=O)NNC(=O)c1ccc(-n2cncn2)c([N+](=O)[O-])c1,23.3%,–
O=C(Nc1ccc(Br)cc1)c1cc(S(=O)(=O)Nc2ccccn2)ccc1Cl,9.51%,–
O=C(CN1CCCCC1)NC(=O)Nc1ccccc1F,34.5%,–
O=C(O)c1ccc2c(=O)n3c(nc2c1)/C(=C/c1ccc(Cl)c([N+](=O)[O-])c1)CC3,-21.2%,–
CC/C=C/C(=O)N1CC2(CC(c3cccc(NC(=O)CC)c3)=NO2)C[C@H]1C(N)=O (stereo partly specified),-1.57%,–
CC1CCN(C(=O)c2cc3nc(C4CC4)cc(C(F)(F)F)n3n2)CC1,9.96%,–
Cc1cc(C)c2c(Cn3ccnc3)cc(=O)oc2c1,-21%,–
COc1ccc(CC(=O)N/N=C/c2cc([N+](=O)[O-])cc(Br)c2O)cc1,-4.02%,–
O=C(N/C(=C\c1ccc(O)cc1)C(=O)N1CCCCC1)c1ccccc1,0%,–
O=C(NN1C(=O)C2CCCCC2C1=O)c1ccco1 (stereo unspecified),83.6%,–
CCOC(=O)c1cnc(COc2ccccc2Cl)[nH]c1=O,30.2%,–
COc1ccc(-c2csc(Nc3ccc(O)cc3)n2)cc1,37.7%,–
CC1CCN(C(=O)COC(=O)c2cc(S(=O)(=O)N3CCOCC3)ccc2Cl)CC1,8.35%,–
COc1ccc(Nc2cc(=O)oc3ccccc23)cc1,–,2.62 µM (active)
CNC(=O)c1[nH]cnc1C(=O)N[C@@H](CC(C)C)C(=O)OC(C)(C)C,0.082%,–
OCC(CO)NC1C[C@](O)(CO)[C@@H](O)[C@H](O)[C@H]1O (stereo partly specified),14.3%,–
CCOC(=O)N1CCN(CCC(=O)Nc2ccccc2)CC1,-13.3%,–
Oc1ccc(N=Cc2c(O)ccc3ccccc23)cc1,–,6.57 µM (active)

SMILES,"activity change, negative = inhibition",Potency
CCCCn1c(N)c(N(CCOC)C(=O)c2oc3ccc(OC)cc3c2C)c(=O)[nH]c1=O,0.114%,–
CC(NS(=O)(=O)c1ccc(Br)cc1)C(=O)NCC1CCCO1 (stereo unspecified),-1.33%,–
CCOc1ccc(C(=O)Nc2cc(Cl)ccc2-n2cncn2)cc1OC,-2.8%,–
CCN1CCN(c2ccc(NC(=O)c3cnccn3)cc2)CC1,-11.3%,–
COc1ccc(Cl)cc1C(=O)NCc1cn(C)nc1C,24.3%,–
COc1ccc(-c2nc(CS(=O)CC(=O)N3CCC4(CC3)OCCO4)c(C)o2)cc1 (stereo unspecified),39%,–
COc1cccc(C(=O)N2CCC(n3nccc3NC(=O)C3CCOC3)CC2)c1 (stereo unspecified),64.6%,–
Cc1ccccc1CSCC(=O)NC(=O)NC(C)(C)C,–,10.4 µM (active)
Cc1ccc(CNC(=O)C2CCN(S(=O)(=O)c3ccc4nc5c(c(C(=O)O)c4c3)CC(C)CC5)CC2)cc1 (stereo unspecified),-15.1%,–
COc1cc(NC(=O)C2CCN(c3cnccn3)CC2)cc(OC)c1,–,2.62 µM (active)
CCC(C)N(C(=O)CSc1ncnc2c1cnn2-c1ccccc1)C1CCS(=O)(=O)C1 (stereo unspecified),-29.2%,–
Cc1cccc(NC(=O)c2cccc(C(=O)Nc3cccc(C)c3C)n2)c1C,6.25%,–
CCc1ccc(N2CC(C(=O)Nc3ccc(S(=O)(=O)Nc4nccs4)cc3)CC2=O)cc1 (stereo unspecified),19.7%,–
Cc1cc(NC(=O)COc2ccccc2C#N)no1,134%,–
NC(=O)c1sc2nc3c(c(-c4ccccc4)c2c1N)CCC3,-25.1%,–
CCOC(=O)C1CCCN(S(=O)(=O)c2ccc(-n3cnnn3)c(C)c2)C1 (stereo unspecified),4.73%,–
CCCCc1nc2cc(C(=O)NCCc3cnn(C)c3)ccc2o1,–,7.38 µM (active)
COC(=O)C1CCN(C(=O)NC2CC(=O)N(c3ccc4c(c3)OCCO4)C2)CC1 (stereo unspecified),15.2%,–
C/C(=N\NC(=O)c1cccnc1)c1ccc(-c2ccccc2)cc1,35.5%,–
Cn1c(=O)c2c(nc(NCc3ccccc3)n2CC(N)=O)n(C)c1=O,23.9%,–
CN(C)CCNc1ccc(-c2n[nH]c(=O)c3ccccc23)cc1[N+](=O)[O-],0%,–
CN=c1scc(-c2cc(OC)ccc2OC)n1/N=C/c1c(C)[nH]c2ccccc12,–,6.57 µM (active)

SMILES,"activity change, negative = inhibition",Potency
Cc1[nH]c2ccccc2c1C(=O)CN1CC(C)CC(C)C1 (stereo unspecified),-0.784%,–
COc1ccc(Cl)cc1NC(=O)NCC1CCN(Cc2ccccc2F)CC1,12.4%,–
Cc1ccc(CNC(=O)CCS(=O)(=O)c2ccc3c(c2)CC(C)N3C(=O)C2CC2)o1 (stereo unspecified),–,11.7 µM (active)
O=C(O)c1ccc(Cn2c(=S)[nH]c3cc(Cl)ccc3c2=O)cc1,20.1%,–
COc1ccc(-n2c(SCC(=O)OC(C)C)nnc2-c2ccccn2)cc1,–,2.08 µM (active)
CC(C)CC(CCc1ccccc1)OS(N)(=O)=O (stereo unspecified),30.1%,–
CCn1c(SCC(=O)NCC2CCCO2)nc2ccccc21 (stereo unspecified),-7.07%,–
CCCCNC(=O)CCn1c(=S)[nH]c2cc3c(cc2c1=O)OCO3,139%,–
CC(C)C[C@@H](COc1ccccc1)N1CCN(CC(C)C)CCC1=O,–,11.7 µM (active)
C=CCOc1ccc(/C=C/C(=O)OCC(=O)NC(C)c2ccc(F)cc2)cc1 (stereo unspecified),10.5%,–
Cn1c(=O)c2c(nc(Br)n2CCSc2nc3ccccc3o2)n(C)c1=O,21.3%,–
C=CCOc1ccc(/C=C/C(=O)OCC(=O)NCC2CCCO2)cc1 (stereo unspecified),14.2%,–
O=C(CN1CCCCCC1)Nc1ccc(Cl)cc1F,39.2%,–
CC/C(=N\NC(=O)c1c(C)nc2ccccn12)c1ccc(Cl)cc1,-7.35%,–
CC1(c2nnc(Cc3ccccc3)o2)CC(c2ccccc2F)=NO1 (stereo unspecified),67.6%,–
COc1ccc(NC(=O)CSc2nc(SC)ns2)c(OC)c1,4.59%,–
Cc1nc(COc2cccc(Cl)c2)sc1C(=O)/C=C/N(C)C,25.9%,–
O=C(CC(c1ccccc1)c1ccccc1)NCC(O)c1ccc([N+](=O)[O-])cc1 (stereo unspecified),-27.2%,–
